# From PubChem BioAssay
# A selection: hits, their analogues and other compounds. The true share with any hit is near 6%.
# DRD3 agonist: activates the human D3 dopamine receptor. P35462. D3R DiscoveRx beta-arrestin cells, luminescence, 90 min. max activation, %. 0.58% of 410,000 active; in the data active means max activation above about 30%
# Target sequence (P35462 whole entry, looked up): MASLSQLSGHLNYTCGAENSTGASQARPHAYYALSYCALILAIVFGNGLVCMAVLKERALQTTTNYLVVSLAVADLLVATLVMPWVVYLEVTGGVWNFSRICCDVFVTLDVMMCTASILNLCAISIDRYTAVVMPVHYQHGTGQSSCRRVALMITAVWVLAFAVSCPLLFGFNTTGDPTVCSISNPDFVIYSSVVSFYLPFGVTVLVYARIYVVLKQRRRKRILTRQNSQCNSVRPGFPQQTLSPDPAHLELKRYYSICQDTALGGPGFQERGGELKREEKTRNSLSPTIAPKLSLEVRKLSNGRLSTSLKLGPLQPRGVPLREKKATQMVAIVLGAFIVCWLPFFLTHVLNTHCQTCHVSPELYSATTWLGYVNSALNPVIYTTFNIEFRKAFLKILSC
#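 Cells at 1500/well, incubated overnight, then treated with pinned compounds (dopamine as control) for 90 min at 37 degrees C. DiscoveRx reagent added for 30 - 60 minutes at room temperature; luminescence read.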
# DRD3 antagonist: blocks the human D3 dopamine receptor | P35462 | D3R cells, DiscoveRx beta-arrestin luminescence, antagonist mode; active compounds read low | max response, negative = inhibition, % | 2.5% of 360,000 active; in the data active means max response below about -50%; inconclusive means no clear call, values can overlap the other calls
#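 Cells plated overnight at 1500 cells/well, then exposed to library compounds with dopamine controls for 90 minutes at 37 degrees C. DiscoveRx reagent added for 30–60 minutes at room temperature; luminescence read, quantitative HTS format.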
# D1 agonist: human D1 receptor agonism. 1% of 360,000 active. P21728. AID 504660. HEK293 T-REx D1 cells, calcium flux, agonist mode. activation, % at 2 µM; in the data active means activation above about 30%
#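 Inducible HEK293 T-REx D1 cells, force-coupled to calcium signalling, were plated at 4000 cells/well with tetracycline and held overnight at 30 C. After no-wash calcium dye loading, compound-evoked calcium rise over 180 s flagged agonists.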
# BCR signal inh: blocks chronic active B-cell receptor signaling; 0.05% of 340,000 active; AID 493014; Potency, µM (doses to about 46.1 µM), usual class: inhibitors; ABC-DLBCL IkBa-CBG/CBR reporter, luminescence ratio, 4 h; active means well fitted inhibition curve with a large enough effect in the signal ratio, with a control signal flat, not every such curve was filed as active; inconclusive means small, poorly fitted or top-dose-only effect, or effect the other way, or a change in a side signal; the % refers to the signal ratio
#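 Doxycycline induced both beetle luciferases in TMD8 lymphoma cells; IKK-driven degradation limits the IkappaBalpha-fused green signal, while red luminescence normalises for cell number and nonspecific effects. Compounds tested up to 46 uM, 4 hrs.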
# D1 potentiator: human D1 dopamine receptor positive modulation; P21728; HEK293 TREx D1 cells, calcium flux, dopamine EC20 potentiation; 0.036% of 360,000 active; potentiation, % at 10 µM; in the data active means potentiation above about 30%
# D1 antagonist: human D1 dopamine receptor antagonism; P21728; HEK293 TREx D1 cells, calcium flux, dopamine EC80; active compounds read low; activity change, negative = inhibition, % at 10 µM; 3.2% of 360,000 active; in the data active means activity change below about -30%
#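 Antagonism measured as reduced calcium response to an EC80 dopamine addition following 180 s compound pre-read; cells were inducible HEK293 Trex D1 plated overnight at 30 C, read kinetically at 1 cycle/sec.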
# A number is an active result; - = inactive; ? = inconclusive; . = not tested or not shown.
SMILES,DRD3 agonist,DRD3 antagonist,D1 agonist,BCR signal inh,D1 potentiator,D1 antagonist
Nc1ccc(N2C(=O)c3ccccc3C2=O)c(Cl)c1,-,-,-,-,-,-45.6
COc1ccc(/C=C2/SC(=S)N(Cc3ccccc3)C2=O)cc1O,-,?,-,-,-,-
COc1cccc(CN2CCCN(S(=O)(=O)c3ccc(Br)cc3)CC2)c1,-,-57,-,-,-,-
CCOC(=O)C1(Cc2ccccc2)CCN(Cc2cccc(OC)c2O)CC1,-,-,-,?,-,-
CC(Cc1ccccc1)C(=O)NCc1ccncc1 (stereo not given),-,?,-,-,-,-
COc1ccc(/C=N/NC(=O)c2ccc(CSc3nc(C)cc(C)n3)cc2)cc1O,-,-,-,16µM,-,-
Cc1ccc(C(=O)Nc2ccc(C(=O)N/N=C/c3ccccn3)cc2)cc1,-,-,-,-,-,-38
CS(=O)(=O)N1CCCCC1c1cc(C(=O)Nc2cccc(C#N)c2)no1 (stereo not given),-,-,.,.,.,.
C[C@@H]1COc2cccc(N3CCC[C@@H]3CO)c2S(=O)(=O)N1,-,-,.,.,.,.
CC(C(=O)NCc1ccccc1)n1c(-c2ccc3c(c2)CCO3)nc2ccccc21 (stereo not given),-,-,.,.,.,.
O=C(NCc1ccc(F)cc1)c1cc(C2CCCN(C(=O)c3ccccn3)C2)on1 (stereo not given),-,-,.,.,.,.
CCN(Cc1ccccc1)Cc1ccc(OCc2ccccc2)cc1,-,-84,-,?,-,-
CCC1CCCCN1S(=O)(=O)c1ccc(C(=O)Nc2nnc(-c3ccccc3Cl)o2)cc1 (stereo not given),-,-86,-,-,-,-
CN1C/C(=C\c2ccc(N3CCOCC3)cc2)C(=O)/C(=C/c2ccc(N3CCOCC3)cc2)C1,-,-,46.1,-,-,-
CCOc1ccc(C2CC(=O)N(Nc3ccc([N+](=O)[O-])cc3[N+](=O)[O-])C2=O)cc1 (stereo not given),-,?,-,-,-,-
CCN1CCN(CCCNC(=O)Cn2c(-c3cccs3)cc3cc(F)ccc32)CC1,-,.,35.9,.,-,-
COc1cc([C@@H]2c3cc4c(cc3C(O[C@@H]3O[C@@H]5COC(c6cccs6)O[C@H]5[C@H](O)[C@H]3O)C3COC(=O)[C@@H]32)OCO4)cc(OC)c1O (stereo not given in full),-,.,.,.,.,.
COC(=O)C1=C(N)Oc2cc(C)n(CC3CCCO3)c(=O)c2C1c1ccc(Cl)c(Cl)c1 (stereo not given),-,-,-,-,-,-
Cc1cccc(C(=O)n2nc(-c3cccnc3)nc2NCc2ccccc2)c1,-,.,-,.,-,-
CCCCN(C)CCCNC(=O)c1cn(CC)c2ccc(S(=O)(=O)N3CCOCC3)cc2c1=O,-,-,-,-,-,-32
CC(C)(C)NC[C@H](O)COc1ccccc1C1CCCC1,-,.,.,.,.,.
COc1cc(C(=O)NNC(=O)C2CCC2)cc(OC)c1OC,-,-,-,-,-,-48
COc1cccc(NC(=O)c2ccc3c(=O)n4nc(Nc5ccccc5OC)sc4nc3c2)c1,-,.,-,.,-,-
CC(=O)Nc1cccc(C(=O)OCC(=O)NC2CCCCCCC2)c1,-,-,-,?,-,-39
COc1ccccc1NC(=O)c1sc2nc3c(cc2c1N)CN(Cc1ccccc1)CC3,-,.,-,.,-,-
SMILES,DRD3 agonist,DRD3 antagonist,D1 agonist,BCR signal inh,D1 potentiator,D1 antagonist
Cc1cc(O)c(C(C)C)cc1C1(c2cc(C(C)C)c(O)cc2C)OC(=O)c2ccccc21,61,-,-,?,-,-
CCN(CC)c1cc(C)c2cc(NC(=O)/C=C/c3ccccc3Cl)ccc2n1,-,.,-,.,-,-
O=C(Nc1ccc(Nc2ccccc2)cc1)c1cc([N+](=O)[O-])ccc1Cl,-,-51,-,?,-,-
CCN(CC)CCCNC(=S)N1CCN(c2nc(-c3ccc(F)cc3)cs2)CC1,-,-52,43,?,-,-46
Cc1ccccc1N1C(=O)C(Cl)=C(N2CCCCCC2)C1=O,-,-,-,-,-,-
Cc1cccc(Nc2nc(N)nc(CN3CCC(C(N)=O)CC3)n2)c1C,-,-,-,-,-,-
COc1ccc(S(=O)(=O)N2CCC(Oc3ccc(-n4cnnn4)cc3)CC2)cc1OC,-,.,-,.,-,-
CC1=Nn2c(nnc2-c2ccc(F)cc2)SC1,-,-,-,-,-,-
COc1ccc(N2CCN(C(=O)c3ccc4nc(N5CCC(C)CC5)sc4c3)CC2)cc1,-,.,-,.,-,-
Fc1cccc(Nc2cc(-n3cccn3)ncn2)c1,-,-,-,?,-,-44.6
CCNS(=O)(=O)c1ccc(CCC(=O)N2CCCC2)cc1,-,-,-,-,-,-
COC(=O)c1cc(F)c(S(=O)(=O)N2CCN(S(=O)(=O)c3ccc4c(c3)OCCO4)CC2)cc1F,.,.,-,.,-,-
CCc1nc2c(OCC3CCCCC3)cccn2c1N(C)C(=O)c1ccccc1F,-,-57,.,.,.,.
CN(CC(=O)Nc1cccc(C(F)(F)F)c1)S(=O)(=O)c1ccc2[nH]c3c(c2c1)CCCC3,-,.,-,.,-,-
CC1C2CC(C(CN(C)C)/C2=N/O)C1(C)C (stereo not given),-,-,-,-,-,-51
COc1ccccc1[C@@H]1C(c2ccccc2)=NN(c2ccc(Br)cc2)[C@H]1C(=O)N1CCOC1=O,-,-,.,?,.,.
Cc1ccccc1-n1c(SCC(=O)Nc2ccc(Cl)cc2Cl)nc(O)cc1=O,-,.,-,.,-,-
COc1ccccc1C(CCNCc1ccccc1)c1ccc(OC(C)C)cc1 (stereo not given),-,-,-,?,-,-
COc1ccc(-c2nc(S(=O)(=O)c3ccc(Cl)cc3)c(N3CCCCCC3)o2)cc1,-,.,-,.,-,-
CS(=O)(=O)c1ncc(Cl)c(C(=O)Nc2ccc3ccccc3c2)n1,-,-117,-,?,-,-33
CCN(CCCNC(=O)Cn1ncc2c(=O)oc3ccccc3c21)c1cccc(C)c1,-,-,-,?,-,-36.9
CN(C)/C=c1\sc2c(C#N)cc(C(=O)c3ccc(Br)cc3)n2c1=O,-,-,-,-,-,-51
Cc1cc(S(=O)(=O)NC2CCCCC2)ccc1-n1cnnn1,-,-,-,-,-,-30.4
CCc1ccc(CNC(=O)C2COc3ccccc3C2)cc1 (stereo not given),-,.,-,.,-,-
Cc1ccccc1Nc1cc(C)c2c(O)cccc2n1,-,-,-,-,-,-
S=c1[nH]nc(-c2cccnc2)n1/N=C/c1ccco1,-,-50,-,-,-,-
O=C(NCCN1CCOCC1)c1cc(-c2ccc(Cl)cc2Cl)on1,-,-,-,-,-,-34
C=CCn1c(=S)[nH]c2cc(C(=O)Nc3ccc(F)cc3)ccc2c1=O,47,-,-,?,-,-
Cc1onc(-c2ccccc2)c1C(=O)NC(=S)NNC(=O)c1ccc(O)cc1O,-,-,-,-,-,-
